Most compounds without a hit are left out; they make up all but 1.4% or so of the library.
TPT1 inhibitor = blocks Candida albicans tRNA 2'-phosphotransferase. 300,000 compounds, 0.81% hits. inhibition, % at 5 µM. recombinant caTPT1, FP RNA substrate dephosphorylation;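 active = inhibition above the mean of all tested compounds plus 3 SD, set per screening campaign, cut at about 24% in these data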;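 also: plate controls were DMSO alone for no effect and ferristatin control at 100 nM for full effect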
CRFBP-R2 agonist = agonists of human CRF-binding protein/CRF-R2 receptor complex | 350,000 compounds, 0.46% hits | HEK293 CRF-R2/CRF-BP, calcium dye fluorescence (FLIPR); percent of saturating CRF peptide response | activation, % at 13.2 µM | AID 588473;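 active = activation of at least 50%, plus an integration ratio under a set limit after plate pattern correction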;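 also: plate controls were neutral control wells without compound for no effect and CRF at EC100 for full effect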
IDE cell activ = IDE (human) activation, cell-based; activation, % at 5.96 µM; 340,000 compounds, 0.073% hits; HEK cells, FAbeta-B cleavage, fluorescence polarization; 0% vehicle, 100% cell-free pure enzyme wells; P14735;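 active = activation above the mean of all tested compounds plus 3 SD, set per screening campaign, cut at about 17% in these data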
HNF4A DNA FP = change in binding of human HNF4 alpha to DNA; P41235; HNF4a-FITC DNA binding, fluorescence polarization, 1 h; activity change, % at 10 µM; 360,000 compounds, 0.3% hits; AID 1224865; in the data active = activity change above about 30%, passing the limit was not always enough
IDE cell inh = cellular human IDE inhibition; AID 434962; P14735; inhibition, % at 5.59 µM; HEK cells, FAbetaB cleavage, fluorescence polarization; 320,000 compounds, 0.41% hits;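 active = percent inhibition above the average of all tested compounds plus 3 SD, set per screening campaign, cut at about 16% in these data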;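 also: IDE supplied by intact live HEK cells; FP after avidin binding of uncleaved biotin substrate so inhibition keeps polarization high; 0% = DMSO wells and 100% = 60 µM reference IDE inhibitor Ii1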
Starred values were filed as active, the others as inactive; x = no result given.

SMILES	TPT1 inhibitor	CRFBP-R2 agonist	IDE cell activ	HNF4A DNA FP	IDE cell inh
Cc1ccsc1/C=C1\Oc2cc(O)ccc2C1=O	x	72*	x	-48	x
Cc1cc(S(=O)(=O)N2CCCC(C)C2)ccc1-n1cnnn1 (configuration not stated)	0	0	0	1	5
O=C(CNC(=O)c1ccc(S(=O)(=O)N2CCCC2)cc1)N/N=C/c1c(Cl)cccc1Cl	-3	-1	-5	-1	18*
COc1cc(C2C(C(=O)/C=C/c3ccccc3)=C(O)C(=O)N2c2ccccn2)ccc1O (configuration not stated)	8	27	3	40*	13
CN(C)C(=O)c1cccc(-c2cnc3c(NC=O)cc(-c4ccc(N(C)C)cc4)cn23)c1	x	x	x	5	x
CC(OC(=O)CCN=C1NS(=O)(=O)c2ccccc21)C(=O)Nc1ccc(S(N)(=O)=O)cc1 (configuration not stated)	x	2	5	0	-3
O=S(=O)(Nc1nc2ccccc2nc1Nc1ccc(N2CCOCC2)cc1)c1cc(Cl)ccc1Cl	-1	51*	2	-8	6
Oc1c(C=Nc2cccnc2)sc2ccccc12	15	6	2	14	4
CC(C)(C)c1csc(N/N=C/c2ccc(O)cc2)n1	1	-1	3	-1	2
CC(=O)Nc1nn(C)c2nc3ccc(C)cc3cc12	0	2	4	5	-3
O=C1C(=Cc2cccs2)C(=O)c2ccccc21	-3	0	6	-1	1
CC(C)c1ccc(N(C(=O)c2snc(C(N)=O)c2N)C(C(=O)NC2CCCC2)c2ccncc2)cc1 (configuration not stated)	-1	-1	-5	5	2
CCN(CC)CCCNC(=O)c1sc2nc(-c3ccc(F)cc3)cn2c1C	0	-1	1	5	-1
COc1ccc(CNC(=O)C(C)Sc2ccc(C)cc2)cc1 (configuration not stated)	-3	0	4	4	2
O=S1(=O)N[C@@H](Cc2ccccc2)COc2cccc(N3CCC[C@H]3CO)c21	x	x	x	1	x
Cc1ccc2c(c1)c1c(n2CC(O)CNC2CCCC2)CCCC1 (configuration not stated)	-5	3	18*	0	5
O=C(O)c1ccccc1-c1ccc(/C=C/c2cc(C(F)(F)F)[nH]c(=O)n2)o1	x	170*	-16	47	x
COc1ccc(C(=O)NNC(=S)NC(=O)c2ccc(Cl)cc2)cc1	0	117*	x	x	3
CC1Cc2ccccc2N1C(=O)COC(=O)c1ccc([N+](=O)[O-])o1 (configuration not stated)	x	0	-4	0	9
Cc1cc(NC(=O)CN2C(=O)NC(C)(c3ccc(OC(F)F)cc3)C2=O)no1 (configuration not stated)	0	78*	0	0	6
Cc1ccc(S(=O)(=O)c2cc3c(=O)n4ccccc4nc3n(Cc3ccco3)c2=N)cc1	24	66*	-4	-26	3
O=[N+]([O-])c1ccc(-c2cn3nc(-c4ccccc4)c(-c4ccccc4)nc3n2)cc1	17	66*	x	-7	16
CN(CC(=O)Nc1c(Cl)cccc1Cl)C(=O)Cn1[nH]c(=O)c2ccccc2c1=O	x	2	-1	7	-6
Cc1cc2c(cc1C)-n1nnnc1C(N1CCN(C(=O)OCc3ccccc3)CC1)C(=O)N2 (configuration not stated)	x	x	x	-2	x
Cc1cccc(C(=O)NC(=S)NNC(=O)c2cccs2)c1	0	270*	-8	0	4
SMILES	TPT1 inhibitor	CRFBP-R2 agonist	IDE cell activ	HNF4A DNA FP	IDE cell inh
Nc1c(C2CCCCC2)c(=O)on1C(=O)c1ccccc1	x	1	-1	-1	x
Cc1cc(C)c(S(=O)(=O)N2CCN(C(=O)c3ccc(-n4nc(C)c(Cl)c4C)cc3)CC2)c(C)c1	x	1	2	0	x
COc1ccc(NC(=O)C(c2ccccc2)N(C)C(=O)c2ccc(=O)[nH]c2)cc1 (configuration not stated)	2	-3	3	-5	0
COc1ccc(NC(=O)CN(C)C(=O)CSc2ccc3c(c2)OCCO3)cc1	0	181*	6	-3	4
CCOC(=O)Nc1cc2c(c(N)n1)N=C(c1ccccc1)CN2	x	65*	-9	23	x
CCOc1c(C)cnc2c1c(=O)n(Cc1ccccc1F)c(=O)n2C	1	-2	5	1	-1

Screens from PubChem.
